# Test results from the supplement of paper PMC10338343.
# ± gives the standard deviation.
# Tests used:
# [1] = system: MILI (PIWIL2) piRISC loaded with L1MC piRNA (26 nt); experiment: pre-steady-state target cleavage rate (min^-1); guide: L1MC piRNA 5'p-UAACUAAAUACUAUGCAAGCUGUAGG; higher = faster piRNA-guided slicing of the target;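 note: 1 nM active piRISC with 0.1 nM target library at 33 °C single turnover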
# Method in brief: (§1)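 The pre-steady-state cleavage rate was calculated from a burst-and-steady-state fit. Data came from Cleave-'n-Seq, in which […] transcribed, DNA-blocked target RNA library was mixed with 1 nM active affinity-purified piRISC carrying one synthetic guide, with or without 500 nM GTSF1 partner protein, in HEPES–potassium acetate buffer at 33 °C for 0–8 or 0–960 min. Uncleaved targets were sequenced and normalised to depth and to weakly complementary targets, three trials were pooled, and k3 was capped at 0.0001 min^-1.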
# [2] = system: EfPiwi piRISC loaded with L1MC piRNA (26 nt); experiment: pre-steady-state target cleavage rate (min^-1); auxiliary factor: 500 nM Ephydatia muelleri Gtsf1; guide: L1MC piRNA 5'p-UAACUAAAUACUAUGCAAGCUGUAGG; MIWI and MILI are mouse PIWI proteins and EfPiwi is from a freshwater sponge; tags in brackets are library labels; higher = faster piRNA-guided slicing of the target
# Method in brief: as §1
# [3] = auxiliary factor: 500 nM mouse GTSF1
sequence,measurement,setting,value
UCCUCCUACAGCAAGCAUAGUAUUUAGAAA,pre-steady-state target cleavage rate,[1]; [3],0.217 ± 0.035
same,pre-steady-state target cleavage rate,[2],0.00443 ± 0.0036
UCCUGGUACAGCUUGCAUAGUAUAAAGUAA,pre-steady-state target cleavage rate,[1]; [3],0.0705 ± 0.02
same,pre-steady-state target cleavage rate,[2],0.00243 ± 0.0022
UCCUCCUUGUGCUUGCAUAGUAUUUACAAA,pre-steady-state target cleavage rate,[1]; [3],0.0181 ± 0.0068
same,pre-steady-state target cleavage rate,[2],0.00376 ± 0.0032
UCCUGGAUCAGCUUGCAUACUAUUAAGUUA,pre-steady-state target cleavage rate,[1]; [3],0.0204 ± 0.0077
same,pre-steady-state target cleavage rate,[2],0.00253 ± 0.0023
UCCUCCUACAGCUUGCAUAGAAUUAAGUUA,pre-steady-state target cleavage rate,[1]; [3],0.127 ± 0.03
same,pre-steady-state target cleavage rate,[2],0.00382 ± 0.0025
UCCUCCUACAGCUUGCAUAGUAAUUAGAUA,pre-steady-state target cleavage rate,[1]; [3],0.179 ± 0.046
same,pre-steady-state target cleavage rate,[2],0.00553 ± 0.0026
UCCUGGAUCAGCUUGCAUAGUAUUUAGUCUA,pre-steady-state target cleavage rate,[1]; [3],0.0918 ± 0.025
same,pre-steady-state target cleavage rate,[2],0.00289 ± 0.0027
UCCUGGAACACCAUGCAUAGUAUUUAGUUA,pre-steady-state target cleavage rate,[1]; [3],0.163 ± 0.018
same,pre-steady-state target cleavage rate,[2],0.00616 ± 0.0041
UCCUCCUACAGCUUGCAUAGUAUUUAGUCUA,pre-steady-state target cleavage rate,[1]; [3],0.154 ± 0.041
same,pre-steady-state target cleavage rate,[2],0.00459 ± 0.0018
UCCUGCUACAGCUUGCAUAGUAUAUUGUUA,pre-steady-state target cleavage rate,[1]; [3],0.187 ± 0.036
same,pre-steady-state target cleavage rate,[2],0.00351 ± 0.0021
UCCUGGAUGUGCUUGCAUAGUAUUUACAAA,pre-steady-state target cleavage rate,[1]; [3],0.00913 ± 0.0046
same,pre-steady-state target cleavage rate,[2],0.00369 ± 0.0033
UCCUCCUACAGCUUGCAAAGUAUUUAGAUA,pre-steady-state target cleavage rate,[1]; [3],0.0875 ± 0.015
same,pre-steady-state target cleavage rate,[2],0.00419 ± 0.0024
UCCUCCUACAGCUAGCAUAGAAUUUAGUUA,pre-steady-state target cleavage rate,[1]; [3],0.0602 ± 0.011
same,pre-steady-state target cleavage rate,[2],0.00325 ± 0.0019
UCCUGGAACACCUUGCAUACUAUUUAGUUA,pre-steady-state target cleavage rate,[1]; [3],0.0449 ± 0.0096
same,pre-steady-state target cleavage rate,[2],0.00273 ± 0.002
UCCUGGAACAGCUAUGCAUAGUAUUUAGUUA,pre-steady-state target cleavage rate,[1]; [3],0.21 ± 0.018
same,pre-steady-state target cleavage rate,[2],0.0102 ± 0.0029
UCCUGCUACAGCUUGCAUAGUUUUAGUUA,pre-steady-state target cleavage rate,[1]; [3],0.0113 ± 0.0045
same,pre-steady-state target cleavage rate,[2],0.00248 ± 0.0013
UCCUGGAACUCGUUGCAUAGUAUUUAGAAA,pre-steady-state target cleavage rate,[1]; [3],0.136 ± 0.021
same,pre-steady-state target cleavage rate,[2],0.00502 ± 0.004
UCCUCCUACAGCUUGCAUACUAUUUAGAAA,pre-steady-state target cleavage rate,[1]; [3],0.136 ± 0.043
same,pre-steady-state target cleavage rate,[2],0.00366 ± 0.0019
UCCUGGUACUGCUUGCAUAGUAUUUAGAUA,pre-steady-state target cleavage rate,[1]; [3],0.0302 ± 0.014
same,pre-steady-state target cleavage rate,[2],0.00378 ± 0.0019
UCCUGGAUGUGCUUCCAUAGUAUUUAGUAA,pre-steady-state target cleavage rate,[1]; [3],0.0304 ± 0.012
same,pre-steady-state target cleavage rate,[2],0.00486 ± 0.003
UCCUGCUAGAGCUUGCAUACUAUUUAGUUA,pre-steady-state target cleavage rate,[1]; [3],0.0842 ± 0.018
same,pre-steady-state target cleavage rate,[2],0.00515 ± 0.0018
UCCUCCAUCAGCUUGCAUAGUAUUUACAAA,pre-steady-state target cleavage rate,[1]; [3],0.0667 ± 0.017
same,pre-steady-state target cleavage rate,[2],0.00282 ± 0.0024
UCCUCCUACAGCUUGCAUACUAUUUACUUA,pre-steady-state target cleavage rate,[1]; [3],0.0688 ± 0.016
same,pre-steady-state target cleavage rate,[2],0.00621 ± 0.0047
UCCUGGAUCAGCUUGCAAAGUAUUUACAAA,pre-steady-state target cleavage rate,[1]; [3],0.0432 ± 0.012
same,pre-steady-state target cleavage rate,[2],0.00563 ± 0.0037
UCCUGCUACAGCUUGCAUAUAUUUAGUUA,pre-steady-state target cleavage rate,[1]; [3],0.046 ± 0.011
same,pre-steady-state target cleavage rate,[2],0.00528 ± 0.0031
UCCUCCUACAGCUUGCAUAGUAUUAACAAA,pre-steady-state target cleavage rate,[1]; [3],0.11 ± 0.023
same,pre-steady-state target cleavage rate,[2],0.00454 ± 0.0033
UCCUGGAACAGCUUGCAUAGUAUUUAUGUUA,pre-steady-state target cleavage rate,[1]; [3],0.127 ± 0.018
same,pre-steady-state target cleavage rate,[2],0.0035 ± 0.002
UCCUGGAUCAGCUUGCAUAGUAAUUUGUUA,pre-steady-state target cleavage rate,[1]; [3],0.114 ± 0.025
same,pre-steady-state target cleavage rate,[2],0.00366 ± 0.002
UCCUGCUACAGCUUGCAUAGUAUUUAGAAA,pre-steady-state target cleavage rate,[1]; [3],0.157 ± 0.032
same,pre-steady-state target cleavage rate,[2],0.00439 ± 0.0012
UCCUCCUACAGCUUGCAUAGCAUUUAGUUA,pre-steady-state target cleavage rate,[1]; [3],0.0883 ± 0.013
same,pre-steady-state target cleavage rate,[2],0.00463 ± 0.0019
UCCUCCUACAGCUUGCAUAGUAAAAACAAA,pre-steady-state target cleavage rate,[1]; [3],0.0836 ± 0.022
same,pre-steady-state target cleavage rate,[2],0.00389 ± 0.0036
UCCUGGAUGUCGAACCAUAGUAUUUACAAA [g5:g15:cont:t1A],pre-steady-state target cleavage rate,[1]; [3],< 0.0001
same,pre-steady-state target cleavage rate,[2],< 0.0001
UCCUGGAACAGCUUGCAUACUAUUAAGUUA,pre-steady-state target cleavage rate,[1]; [3],0.0333 ± 0.012
same,pre-steady-state target cleavage rate,[2],0.00246 ± 0.0024
UCCUGGAACACCUAGCAUAGUAUUUAGUUA,pre-steady-state target cleavage rate,[1]; [3],0.229 ± 0.032
same,pre-steady-state target cleavage rate,[2],0.00601 ± 0.0036
UCCUGGAACAGCUUGCAUAGUAUUUAGAUUA,pre-steady-state target cleavage rate,[1]; [3],0.0966 ± 0.023
same,pre-steady-state target cleavage rate,[2],0.00539 ± 0.002
UCCUGCAACAGCUUGCAUAGUAUUUUCAAA,pre-steady-state target cleavage rate,[1]; [3],0.104 ± 0.027
same,pre-steady-state target cleavage rate,[2],0.00269 ± 0.0017
UCCUGGAUGUGCUUGCAUAUUAUUUAGUUA,pre-steady-state target cleavage rate,[1]; [3],0.0346 ± 0.0073
same,pre-steady-state target cleavage rate,[2],0.00647 ± 0.0022
UCCUCCUACAGCUUGCAUAGUAUAUAGUAA,pre-steady-state target cleavage rate,[1]; [3],0.147 ± 0.023
same,pre-steady-state target cleavage rate,[2],0.00441 ± 0.002
UCCUGGAUCAGCUUGCAUAGUUAAUAGUUA,pre-steady-state target cleavage rate,[1]; [3],0.017 ± 0.0066
same,pre-steady-state target cleavage rate,[2],0.00344 ± 0.003
UCCUCCUACAGCUUGCAUAGUAUUUUGAAA,pre-steady-state target cleavage rate,[1]; [3],0.148 ± 0.03
same,pre-steady-state target cleavage rate,[2],0.00602 ± 0.0032
UCCUCCUACAGGUUGCAUAGUAUUUAGAUA,pre-steady-state target cleavage rate,[1]; [3],0.123 ± 0.017
same,pre-steady-state target cleavage rate,[2],0.00362 ± 0.00095
UCCUGGAAGAGCUUCCAUAGUAUUUAGUUA,pre-steady-state target cleavage rate,[1]; [3],0.297 ± 0.085
same,pre-steady-state target cleavage rate,[2],0.00329 ± 0.0011
UCCUGGAUCUCCUUGCAUAGUAUUUAGAAA,pre-steady-state target cleavage rate,[1]; [3],0.192 ± 0.031
same,pre-steady-state target cleavage rate,[2],0.00628 ± 0.0051
UCCUGGAUCAGCUUGCUUAGUAUUUAGAAA,pre-steady-state target cleavage rate,[1]; [3],0.0821 ± 0.019
same,pre-steady-state target cleavage rate,[2],0.00269 ± 0.0022
UCCUCCAACAGCUUGCAUAGUAUUUUGUUA,pre-steady-state target cleavage rate,[1]; [3],0.108 ± 0.019
same,pre-steady-state target cleavage rate,[2],0.00594 ± 0.0025
UCCUCCUACAGCUUGCAUAGUAUAAAGUAA,pre-steady-state target cleavage rate,[1]; [3],0.0819 ± 0.019
same,pre-steady-state target cleavage rate,[2],0.0031 ± 0.0024
UCCUCCUACACCUUGCAUAGUAUUUAGAUA,pre-steady-state target cleavage rate,[1]; [3],0.161 ± 0.044
same,pre-steady-state target cleavage rate,[2],0.004 ± 0.0023
UCCUGGAACACCUUGCAUAGUAUUUUGUUA,pre-steady-state target cleavage rate,[1]; [3],0.14 ± 0.035
same,pre-steady-state target cleavage rate,[2],0.00343 ± 0.0029
UCCUCCUACAGCUAGCAUAGUAUUUAGAUA,pre-steady-state target cleavage rate,[1]; [3],0.144 ± 0.025
same,pre-steady-state target cleavage rate,[2],0.00495 ± 0.0024
UCCUGGAUGAGCUUCCAUAGUAUUUAGUUA,pre-steady-state target cleavage rate,[1]; [3],0.0222 ± 0.011
same,pre-steady-state target cleavage rate,[2],0.00346 ± 0.0018
UCCUGCUACAGCUUGCAUUGUAUUAAGUUA,pre-steady-state target cleavage rate,[1]; [3],0.215 ± 0.03
same,pre-steady-state target cleavage rate,[2],0.00572 ± 0.0028
UCCUCCUACAGCUUGCAUAGUUUUUUGUUA,pre-steady-state target cleavage rate,[1]; [3],0.0587 ± 0.013
same,pre-steady-state target cleavage rate,[2],0.00441 ± 0.0026
UCCUGGAUGUCGAACGUAUCUAUUUAUGUUA,pre-steady-state target cleavage rate,[1]; auxiliary factor: none (no GTSF1),< 0.0001
same,pre-steady-state target cleavage rate,[2],< 0.0001
UCCUCCUACAGCUUGCAAUAGUAUUUAGUUA,pre-steady-state target cleavage rate,[1]; [3],0.0415 ± 0.01
same,pre-steady-state target cleavage rate,[2],0.0427 ± 0.014
